From PubChem BioAssay AID777 (Sanford-Burnham Center for Chemical Genomics, 2007)
Among all 96,000 compounds or so, about 19,000 (20%) were called active. These entries were drawn from the full list. Values without a mark were called inactive.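 Rule for the calls: active = blocking of liver enzyme CYP2C9 beyond about 50% at 5 µM (limit read from the data); inactive = the rest.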

Target: Cytochrome P450 2C9 (Homo sapiens) (UniProt P11712)
Test: blockers of cytochrome P450 2C9 activity – biochemical, luminescence, ADME assay, primary screen (AID 777)
Details: CYP2C9 Supersomes, luciferin-H conversion, at 5 µM, stronger effect = higher value

Cytochrome P450 2C9 (Homo sapiens), sequence (P11712 whole entry, looked up): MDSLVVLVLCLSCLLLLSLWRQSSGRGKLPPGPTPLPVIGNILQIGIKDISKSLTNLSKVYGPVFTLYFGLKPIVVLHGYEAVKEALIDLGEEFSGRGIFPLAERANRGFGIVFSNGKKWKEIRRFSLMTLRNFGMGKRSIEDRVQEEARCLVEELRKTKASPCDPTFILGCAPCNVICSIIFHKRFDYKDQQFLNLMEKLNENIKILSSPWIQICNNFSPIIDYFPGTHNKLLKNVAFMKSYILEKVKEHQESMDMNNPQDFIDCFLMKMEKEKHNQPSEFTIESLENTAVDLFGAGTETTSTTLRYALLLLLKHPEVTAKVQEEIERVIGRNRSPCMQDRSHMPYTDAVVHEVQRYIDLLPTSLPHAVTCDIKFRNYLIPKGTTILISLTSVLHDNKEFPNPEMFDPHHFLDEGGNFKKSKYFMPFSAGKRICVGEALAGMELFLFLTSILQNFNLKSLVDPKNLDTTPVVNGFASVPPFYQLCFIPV

SMILES	inhibition
Cc1cc(C)nc(NC(=O)Nc2ccccc2C(F)(F)F)n1	-193%
Cc1cc(C(=O)Nc2c(C)nn(Cc3ccccc3)c2C)on1	22.4%
CC(C)=C(NC(=O)c1ccco1)C(=O)NCCc1nc2ccccc2[nH]1	-29.7%
CN(C)c1ccc(CNC23CN4CN(CN(C4)C2)C3)cc1	-4.7%
CCCCCCNC(=O)CSc1nccn1Cc1ccccc1	77.3% (active)
Cc1ccc(C(=O)N/C(=C/C=C/c2ccccc2)C(=O)NCc2ccco2)cc1	36%
CCC(=O)Nc1nc2ccccc2n1Cc1ccccc1C	-6.9%
CCCCc1nc2ccccc2c(=O)n1NC(=O)c1c(O)c2cccc3c2n(c1=O)CC3	20.8%
CCc1nnc(NC(=O)c2nc3nccc(C)n3n2)s1	1.9%
CCOC(=O)CN(Cc1ccc(OC)c(OC)c1)S(=O)(=O)c1ccc(OC)cc1	64% (active)
Cn1c(SCc2nc3ccccc3s2)nnc1-c1ccc2c(c1)OCO2	8.2%
COc1ccc(Br)cc1CN1CCN(C(=O)c2cccc(OC)c2OC)CC1	52.9% (active)
CCOC(=O)C1=C(O)CSC1=Nc1cccc(Cl)c1	9%
CC(C)NC(=O)C(=O)NCCN1CCN(S(=O)(=O)c2ccc(Cl)cc2)CC1	20.7%
CCOC(=O)COc1ccc(Cl)cc1C1NC(=O)NC(C)=C1C(C)=O (stereo not drawn)	44.9%
CCCOc1ccccc1-c1nc(SCCC(=O)O)n[nH]1	-1.3%
O=C1c2ccccc2S(=O)(=O)N1CC(O)Cn1c2ccccc2c2ccccc21 (stereo not drawn)	94.4% (active)
O=C(NCC1CCCO1)C(C(=O)c1ccccc1)n1cc(Cl)ccc1=O (stereo not drawn)	-9.3%
COC(=O)Nc1ncc(CN2CCCCC2)s1	3.8%
O=c1[nH]c(-c2cccs2)nc2ccccc12	3.1%
O=C(CSc1nc(-c2ccco2)cc(C(F)(F)F)n1)N1CCc2ccccc2C1	45.8%
COc1cc(C2C(C(=O)c3ccc(C)o3)=C(O)C(=O)N2CCc2ccccc2)ccc1O (stereo not drawn)	5.2%
COc1ccc(-c2cc(C(=O)n3cnc4ccccc43)c3ccccc3n2)cc1	92.5% (active)
CCOC(=O)N1CCN(C(=O)c2ccc(S(=O)(=O)c3ccc(C)cc3)c(NC(C)=O)c2)CC1	-6.9%
COc1ccc(C2CC(=O)Nc3sc(=N)c4c(N)c(C#N)c(N)nc4c32)cc1OC (stereo not drawn)	41.6%
O=c1[nH]c(CCl)nc2cc(-c3ccc(Cl)cc3)sc12	17.9%

SMILES	inhibition
O=C(CSc1nnc(-c2ccc(NS(=O)(=O)c3ccccc3)cc2)o1)NCC1CCCO1 (stereo not drawn)	92.2% (active)
CCC1CCCCN1CCCNC(=O)C1CCC(Cn2c(=O)[nH]c3ccccc3c2=O)CC1 (stereo not drawn)	1.7%
Cc1cccc(CSc2nnc(NC(=O)CSc3nnc(C)s3)s2)c1	-12%
O=C(CN1CCSCC1)N/N=C/c1ccc(F)cc1F	7.6%
CCS(=O)(=O)NCCc1ccc(OC)c(OC)c1	0.1%
COc1ccc(CCn2c(-c3ccco3)nc3nc4ccccc4nc32)cc1OC	34.7%
O=C(Nc1ccccc1)c1ccc2nsnc2c1	7.6%
CCOC(=O)CSc1nc2c(c(=O)n(Cc3ccccc3Cl)c(=O)n2C)n1C	-7.5%
CCn1c(NC(=O)c2ccccc2)c(-c2cccs2)c(=O)c2ccccc21	86.7% (active)
CCOn1c(SC(C)C)nc2ccccc2c1=O	17.6%
CCOC(=O)Nc1ccc(NC(=O)OCC)cc1	-16.2%
C/C(=C\C(=O)c1cccnc1)Nc1ccc(C)c(C)c1	12.9%
COC(=O)C1=C(N)Oc2cc(C)oc(=O)c2C1c1cccnc1 (stereo not drawn)	37.9%
CNC(=S)N1N=C(c2ccccc2)CC1c1ccc(Br)cc1 (stereo not drawn)	69.6% (active)
O=C(CCc1ccc(S(=O)(=O)NC2CCCCC2)cc1)NCc1ccccc1	86.2% (active)
CC1Oc2ccccc2N(Cc2cccnc2)C1=O (stereo not drawn)	14%
O=C1COc2ccc(NC(=O)N3CCN(c4ccc(F)cc4)CC3)cc2N1	19.5%
COc1ccc(-c2nnn(Cc3nc(N)nc(N4CCCCC4)n3)n2)cc1	17.3%
CCc1c(C)nc2cc(C)[nH]n2c1=O	16.4%
COc1cccc(C(=O)NNC(=O)c2ccccc2Br)c1	-182%
Cc1nn(C)cc1/C=C1\CCC/C(=C\c2cn(C)nc2C)C1=O	-46.5%
CCOCCOCCC(C(=O)O)P(=O)(c1ccccc1)c1ccccc1 (stereo not drawn)	-7.7%
CC(C)OCCCNC(=O)C1CC(=O)N(C2CCCCCCC2)C1 (stereo not drawn)	-4.2%
Cc1nnc(NCCO)c2ccccc12	-5.4%
COc1ccc(C)cc1N(C)C(=O)c1coc(=O)c2ccccc12	33.1%
COC(=O)C1=C(C)NC(=O)NC1/C=C/c1ccccc1 (stereo not drawn)	-0.6%

SMILES	inhibition
O=C(c1cccc2ccccc12)N1CCN(c2ccccc2F)CC1	-14.7%
CCOC(=O)c1nnn(CC(=O)Nc2cccc(F)c2)c1C(=O)OCC	60.3% (active)
Cn1c(=O)c2[nH]c(NCC3CCCO3)nc2n(-c2ccccc2)c1=O (stereo not drawn)	10.1%
O=C(Nc1ccccc1)c1nnsc1S(=O)(=O)c1ccc(Cl)cc1	74.9% (active)
C=CCSc1nc2ccccc2[nH]1	-21%
CC(=C1C(=O)c2ccccc2C1=O)N1CCN(c2ccccn2)CC1	17.1%
CSc1nnc(CNC(=O)c2ccccc2)n1-c1ccc(F)cc1	-3.4%
CC(C)=CC(=O)Nc1nnc(-c2ccc(F)cc2)s1	9%
COCCNC(=O)C(c1ccc(C)o1)N(Cc1cccs1)C(=O)c1snc(C(N)=O)c1N (stereo not drawn)	3.7%
Cc1ccsc1C(=O)OCC(=O)c1cc(C)n(CC2CCCO2)c1C (stereo not drawn)	-70.9%
Clc1ccc2c(c1)C1=C(C(c3ccncc3)O2)C(c2ccc(Br)cc2)n2ncnc2N1 (stereo not drawn)	82% (active)
Cc1cccc(N=C2NC(=O)CS2)c1C	21.1%
CCn1c(/C=C/c2ccc([N+](=O)[O-])o2)nc2ccccc2c1=O	-18%
COc1ccccc1-c1nc(C(F)(F)F)c(OC)o1	17%
COc1ccc(-c2n[nH]c(C)c2-c2ccc(OC)c(OC)c2)c(O)c1	98.8% (active)
CCOc1c2ccc(C(=O)NCc3ccc4c(c3)OCO4)cc2nn1C	41.4%
COc1cccc(Oc2ccc(N)cc2)c1	4.7%
CC(=O)Nc1ccc(S(=O)(=O)Nc2nc3n(n2)C(c2ccccc2)CC(=O)N3)cc1 (stereo not drawn)	-3.6%
Cc1c(-c2ccccc2)cn2c1-c1ccc(C)n1CC2	-10.8%
Cc1ccc2nc(Nc3ccccc3O)nc(-c3ccccc3)c2c1	13.8%
Cc1ccc(-n2ccc(=O)c(C(=O)O)n2)cc1	54% (active)
N#Cc1nc(COc2ccc(Cl)cc2)oc1N1CCCC1	39.8%
COC(=O)c1ccc(NC(=O)CSc2nnc(Cc3cccn3C)n2-c2ccc(F)cc2)cc1	19.2%
Cn1c(NC(=O)c2ccco2)c(-c2ccccc2Cl)c(=O)c2ccccc21	-3.7%
CCCCOC(=O)c1[nH]c(C)c(C(=O)OC)c1C	61.2% (active)
O=C(COc1ccccc1F)NC1CC1	-15.2%

SMILES	inhibition
O=S(=O)(Nc1ccccn1)c1ccc(Oc2ccccc2)cc1	81.4% (active)
CN(C(=O)c1ccccn1)c1nnc(-c2ccccn2)s1	2.1%
COc1cccc(CN2C(=O)CCC2(C)C(=O)NC2CCCCCC2)c1 (stereo not drawn)	-58.7%
CC(CC(=O)Nc1cc(C(F)(F)F)ccc1Cl)c1ccccc1 (stereo not drawn)	-141%
Cc1cc(NCc2ccco2)n2c(nc3ccccc32)c1C#N	20.4%
O=C(O)CCCCc1nc2ccccc2s1	2.4%
Cc1ccc(S(=O)(=O)N/N=C\c2cc3c(cc2[N+](=O)[O-])OCO3)cc1	-13%
O=c1cc(N2CCN(Cc3ccccc3)CC2)c(-c2ccccc2)n[nH]1	13.5%
CCOC(=O)N1CCN(C(=O)CN(C2CCCCC2)S(C)(=O)=O)CC1	0.7%
CCC(C)NC(=O)CSC1=Nc2ccccc2C2=NC(CCC(=O)NCc3ccco3)C(=O)N12 (stereo not drawn)	67.8% (active)
O=C(Nc1ccn(Cc2ccc(F)cc2)n1)c1ccncc1	92.9% (active)
O=C(C1CCC1)N1CCc2cc(S(=O)(=O)NCc3cccnc3)ccc21	32.9%
CCOc1cccc(C(=O)Nc2cnn(Cc3ccccc3)c2)c1	10.6%
N#Cc1c2c(c(-c3ccccc3)[nH]c1=O)CCCC2	-12.7%
Cc1cccc(C(=O)NCCCN2CCCC2=O)c1	-4%
O=C(Nc1nnc(CCc2ccccc2)s1)C1CCCO1 (stereo not drawn)	16.3%
Cc1ccc(S(=O)(=O)NCc2csc(C)n2)c(C)c1	9.2%
c1ccc(-c2cn3c(n2)CCc2ccc4cccnc4c2-3)cc1	20.7%
O=C(Nc1ccccc1N1CCN(c2ccccc2)CC1)c1cccc(F)c1	81.1% (active)
CCOC(=O)C1=C(C)NC(C)=C(C(=O)OCC)C1c1ccccn1	94.2% (active)
COc1ccc(N2CCN(C3CC(=O)N(c4ccc5c(c4)OCCO5)C3=O)CC2)cc1 (stereo not drawn)	-1%
COc1ccc(/C=C2/S/C(=N/N=C3\CC4CCC3(C)C4(C)C)NC2=O)cc1 (stereo not drawn)	-0.8%
O=C(O)C1CCN(C(=O)OCc2ccccc2)CC1	5.6%
O=C(Nc1ccc(Br)c2cccnc12)c1ccc(Cn2cc([N+](=O)[O-])cn2)o1	-72.9%
COC(=O)C1C(=O)NCC1c1ccc(OC)cc1 (stereo not drawn)	-19.7%
